Results: publication PMC4336329 (PLoS ONE, 2015)
The campaign covered roughly 310,000 compounds. About 14,000 (4.5%) showed an effect of 50% or more. Effects have a minus sign here. This is one part of a sample in which strong results are shown more often than they occur.

target: human ether-à-go-go-related gene (hERG) potassium channel (human, UniProt Q12809); assay: primary screen, population patch clamp on CHO cells stably expressing hERG; higher = less effect of the substance
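Note: peak tail current of the secondary pulse compared with the same well before compound.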

Chain of human ether-à-go-go-related gene (hERG) potassium channel (Q12809 whole entry, looked up): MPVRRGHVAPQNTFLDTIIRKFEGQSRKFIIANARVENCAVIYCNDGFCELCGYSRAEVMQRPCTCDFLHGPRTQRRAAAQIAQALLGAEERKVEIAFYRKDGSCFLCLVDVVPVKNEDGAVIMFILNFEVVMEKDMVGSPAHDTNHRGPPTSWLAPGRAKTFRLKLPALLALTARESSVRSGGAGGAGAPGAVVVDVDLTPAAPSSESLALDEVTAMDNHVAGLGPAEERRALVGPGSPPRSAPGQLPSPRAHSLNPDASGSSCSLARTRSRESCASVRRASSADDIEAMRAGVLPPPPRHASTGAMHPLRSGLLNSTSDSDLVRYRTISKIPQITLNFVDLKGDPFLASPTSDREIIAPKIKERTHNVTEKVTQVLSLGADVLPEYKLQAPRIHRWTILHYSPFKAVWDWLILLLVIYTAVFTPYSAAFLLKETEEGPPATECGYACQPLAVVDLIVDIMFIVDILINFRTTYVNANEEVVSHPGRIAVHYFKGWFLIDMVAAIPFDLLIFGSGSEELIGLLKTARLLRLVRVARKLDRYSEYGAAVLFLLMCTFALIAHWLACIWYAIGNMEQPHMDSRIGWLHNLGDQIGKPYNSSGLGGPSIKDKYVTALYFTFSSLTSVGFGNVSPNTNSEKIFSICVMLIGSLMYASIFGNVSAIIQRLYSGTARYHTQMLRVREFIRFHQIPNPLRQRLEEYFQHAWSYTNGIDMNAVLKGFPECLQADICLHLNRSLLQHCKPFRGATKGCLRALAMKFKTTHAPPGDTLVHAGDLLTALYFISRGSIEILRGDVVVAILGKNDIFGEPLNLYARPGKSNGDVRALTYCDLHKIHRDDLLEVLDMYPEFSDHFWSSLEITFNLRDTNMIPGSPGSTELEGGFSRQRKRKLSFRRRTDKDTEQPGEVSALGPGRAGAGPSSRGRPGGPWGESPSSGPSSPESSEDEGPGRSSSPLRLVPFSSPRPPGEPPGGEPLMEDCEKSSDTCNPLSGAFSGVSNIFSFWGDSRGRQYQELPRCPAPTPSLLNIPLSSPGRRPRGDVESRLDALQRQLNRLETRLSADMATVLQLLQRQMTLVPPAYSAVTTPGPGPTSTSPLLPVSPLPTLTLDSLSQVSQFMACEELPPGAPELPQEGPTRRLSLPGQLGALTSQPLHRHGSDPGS

| SMILES | hERG current change (%, negative = inhibition) at 10uM [%] |
| --- | --- |
| COc1cccc(C(=O)NCC2CCCN(C(=O)c3ccc(C=O)cc3)C2)c1OC (centres unmarked) | 0.357 |
| COC(=O)c1ccc(NC(=S)N2CCC(C(N)=O)CC2)cc1 | 12.2 |
| COc1ccc([C@@H]2CC(=O)c3c(O)cc(O)cc3O2)cc1O | 5.19 |
| O=C(CN(Cc1ccc(F)cc1)C(=O)CCC(=O)Nc1nccs1)NCc1ccccc1 | -35.6 |
| CN(C)CCCNC(=O)c1cc2c3ccccc3n(C)c2s1 | -40.1 |
| CC(=O)NCCc1nc2cc(NC(=O)COc3cccc(C)c3)ccc2n1C | 6.53 |
| O=[N+]([O-])c1ccc(-c2nnc(-c3ccccc3)c(NCCCO)n2)cc1 | -67.3 |
| CC(C)CN(CCCNC(=O)CN1C(=O)COc2ccc(S(=O)(=O)N3CCOCC3)cc21)CC(C)C | 6.18 |
| O=C1NCC(COc2ccc([N+](=O)[O-])cc2)O1 (centres unmarked) | -78.4 |
| Cl.O=C(NCCCn1ccnc1)c1ccc(S(=O)(=O)N2CCCCCC2)cc1 | -7.07 |
| Cc1c(CC(=O)NCCCCCC(=O)O)c(=O)oc2cc3c(cc12)CCC(C)(C)O3 | 9.83 |
| CCCN(Cc1nnc(-c2cccs2)o1)C(=O)c1cccc(S(=O)(=O)N2CCOCC2)c1 | -25.3 |
| COc1ccc(NC(=O)Nc2ccc3nccnc3c2)cc1 | 2.71 |
| Cc1ccc(S(=O)(=O)N2CCN(CC(=O)N/N=C\C(Cl)=C\c3ccccc3)CC2)cc1 | -48 |
| COc1ccc(S(=O)(=O)N2CCCC2C(=O)Nc2ccc(C)cc2)cc1 (centres unmarked) | -15.3 |
| CN(Cc1ccccc1)C(=O)CN1C(=O)NC2(CCCCCCC2)C1=O | -11.7 |
| Cc1ccc(C(=O)NCc2ccccc2F)cc1S(=O)(=O)N1CCCC1 | 4.12 |
| COc1ccccc1-n1cnnc1SCC(=O)c1cc(C)n(Cc2cccs2)c1C | -27.8 |
| COc1ccc(CC(=O)N/N=C/c2ccc(C)s2)cc1 | 11 |
| c1ccc(CSc2nc3ccccc3[nH]2)cc1 | 17.6 |
| Cc1cc2oc(=O)cc(CN3CCN(C/C=C/c4ccccc4)CC3)c2cc1O | -80.9 |
| Cc1nc([N+](=O)[O-])cn1Cc1cccc([N+](=O)[O-])c1 | -8.42 |
| COCCCNC(=O)Cn1nc(-c2ccccc2OC)ccc1=O | 18 |

| SMILES | hERG current change (%, negative = inhibition) at 10uM [%] |
| --- | --- |
| O=C1NC2=C(CCc3ccccc32)C(c2ccccc2)N1 (centres unmarked) | -20.8 |
| CC(=O)NCCc1nc2cc(NC(=O)c3ccccc3)ccc2n1C | -25.6 |
| Cc1ccc(N2CCN(CCCN3C(=O)C4CCCN4C3=O)CC2)cc1.Cl (centres unmarked) | -7.45 |
| O=C(O)c1ccccc1C(=O)c1ccc(-c2ccccc2)cc1 | 17.2 |
| CC(C)(C)OC(=O)N1CCN(c2ccc([N+](=O)[O-])cc2)CC1 | -73.3 |
| O=C(CCS(=O)(=O)Cc1ccccc1)N1CCN(c2ccc([N+](=O)[O-])cc2)CC1 | -81.6 |
| CCOc1ccc(OCCNC(=O)c2oc3ccccc3c2COC)cc1 | -32.5 |
| C=CCc1cccc2cc(C(=O)N3CCN(C(=O)OCC)CC3)c(=O)oc12 | -26.9 |
| O=[N+]([O-])c1ccc(Oc2ccc(Oc3ccc(C(F)(F)F)cn3)cc2)nc1 | -1.44 |
| O=C(c1cc([N+](=O)[O-])ccc1N1CCOCC1)N1CCOCC1 | 18.1 |
| S=c1[nH]nc(-c2ccc(Cl)cc2Cl)n1-c1ccc2c(c1)OCCO2 | 6.46 |
| OC(COC(c1ccc(F)cc1)c1ccc(F)cc1)CN1CCc2ccccc2C1 (centres unmarked) | -73.7 |
| Cc1ccc(-c2[nH]nc3c2C(c2ccsc2)C(C#N)=C(N)O3)cc1 (centres unmarked) | -18.9 |
| CCOC(=O)Cc1csc(NC(=O)c2cc(=O)c3ccccc3o2)n1 | -12.3 |
| CCOC(=O)N1CCC(N2CCCC(C(=O)c3cccc(OC(C)C)c3)C2)CC1 (centres unmarked) | -76.8 |
| Fc1ccccc1OCCCCCCN1CCCC1 | -38.2 |
| Cn1c(CNC(=O)c2ccccc2)nnc1SCC(=O)N1CCN(c2ccccc2)CC1 | 1.77 |
| CCN(CC)S(=O)(=O)c1ccc(N2CCCC2)c(C(=O)OCC(=O)N2CCCC2)c1 | -3.73 |
| CCn1nc(C)c(CNC(=O)CC2C(=O)NCCN2Cc2ccc(C)o2)c1C (centres unmarked) | -68.4 |
| O=C(C1CC1)N1CCN(c2ccnc3cc(Cl)ccc23)CC1 | -73.6 |
| O=C(CCn1c(=O)oc2ccccc21)NCCCN1CCN(c2ccc(F)cc2)CC1 | -66.2 |
| O=C(C1CCN(c2nnc(-n3cccc3)s2)CC1)N1CCOCC1 | -13.9 |
| CCCCN(CCCC)CCNC(=O)CN1C(=O)COc2ccc(S(=O)(=O)N3CCOCC3)cc21 | -42.3 |

| SMILES | hERG current change (%, negative = inhibition) at 10uM [%] |
| --- | --- |
| CCC(Sc1nc2ccccc2c(=O)n1CC1CCCO1)C(=O)NCc1cccnc1 (centres unmarked) | -23.5 |
| COc1cccc(CC2(CO)CCN(Cc3cnc(N4CCOCC4)s3)CC2)c1 | -54.7 |
| CSc1ccccc1OCc1cc(C(=O)NCC(C)(C)N2CCOCC2)no1 | -93 |
| Cn1c(=O)c(C(=O)CN2CCOCC2)c(N)n(Cc2ccccc2)c1=O | -13.2 |
| COc1ccccc1-c1nn(Cc2ccccc2)cc1C(=O)NCC(c1ccco1)N1CCCC1 (centres unmarked) | -64 |
| COCCn1c(SCC(=O)N2CCN(c3ccccc3)CC2)nc2c(c1=O)SC(C)C2 (centres unmarked) | -58.8 |
| COc1ccccc1C(=O)N/C(=C\c1cn(C)c2ccccc12)C(=O)NCCCn1ccnc1 | 3.22 |
| Cc1ccc(C(=O)N/C(=C\c2cccs2)C(=O)NCC2CCCO2)cc1C (centres unmarked) | 6.35 |
| CC(C)N(C(=O)Cn1c(SCC(=O)Nc2nccs2)nc2ccccc21)C(C)C | 12.6 |
| Cc1[nH]c2ccccc2c1/C=N/NC(=O)c1cccc(S(=O)(=O)Nc2cccc(C(F)(F)F)c2)c1 | 18.6 |
| O=C(Nc1c(F)cc(F)cc1Br)c1cccnc1 | 8.61 |
| O=C(O)C1=CC2c3ccccc3C1c1ccccc12 | 17.4 |
| CS(=O)(=O)N(CC(=O)Nc1ccccc1-c1ccccc1)c1ccccc1 | -0.135 |
| O=C(COC(=O)CN1C(=O)C2CC=CCC2C1=O)Nc1cc(C(F)(F)F)ccc1N1CCOCC1 (centres unmarked) | -26.8 |
| O=C(N/C(=C\c1ccccc1)C(=O)N1CCCCCC1)c1ccccc1 | 15.2 |
| CC(=O)Nc1ccc2c(CSc3nnc(-c4cccnc4)n3-c3ccc(C)cc3C)cc(=O)oc2c1 | -17.8 |
| Cc1ccc(-n2c(=O)c3sccc3n(CC(=O)NC3CCCCC3)c2=O)cc1 | 9.86 |
| COc1ccc(-c2cc(C3CCNCC3)[nH]n2)cc1 | 18.7 |
| CCc1cc2c(SCC(=O)NC3CCS(=O)(=O)C3)ncnc2s1 (centres unmarked) | -1.87 |
| O=C(Nc1ccccc1-c1ccccc1)c1ccccc1 | 13.2 |
| CCOc1ccc(NC(=O)CN(C)C(=O)c2cn3ccccc3n2)cc1OCC | -19.2 |
| COc1cc(OC)c2c(C)cc(=O)oc2c1C(CCN1CCN(c2ccccc2)CC1)c1ccc2c(c1)OCO2 (centres unmarked) | -11.1 |
| CCOC(=O)C1CCCN(CC(O)COC(c2ccccc2)c2ccccc2)C1 (centres unmarked) | -79.7 |

| SMILES | hERG current change (%, negative = inhibition) at 10uM [%] |
| --- | --- |
| COc1cccc(/C=C/C(=O)OCC(=O)c2c[nH]c3ccccc23)c1OC | 9.29 |
| O=C(NC1CCCC1)C(c1cccnc1)N(C(=O)c1csnn1)C1CCCC1 (centres unmarked) | 13 |
| COc1ccc(CNC(=O)c2cnc3cc(C)ccn3c2=O)cc1 | -8.79 |
| CC(C)n1cc(C(=O)N2CCCC(N3CCN(c4ccc(F)cc4)CC3)C2)cn1 (centres unmarked) | -34.9 |
| COc1ccccc1OCC(=O)N1CCN(c2ccccc2OC)CC1 | 1.3 |
| COC(=O)c1ccc(-n2cc(-c3ccc(OC)cc3)[nH]c2=S)cc1 | 33.1 |
| CC(C)n1cc(CN2CCC(C(=O)Nc3cccc(-c4cccc(Cl)c4)c3)CC2)cn1 | -85.1 |
| Cl.N=c1sccn1CC(=O)NC(c1ccccc1)c1ccccc1 | -63.3 |
| CCC(C)Sc1cccc(-c2nc3cc(C)ccn3c2NCc2ccccc2)c1.O=C(O)C(F)(F)F (centres unmarked) | 4.02 |
| NC(=O)c1ccc[n+](CC(=O)c2cccc([N+](=O)[O-])c2)c1.[Br-] | 16.9 |
| Cc1ccc(C(C(=O)NC2CCCCC2)N(C(=O)CCCC(=O)Nc2ccccn2)c2ccc3c(c2)OCCO3)cc1 (centres unmarked) | -3.99 |
| Cc1ccc(Nc2cc(-n3nc(C)cc3C)ncn2)c(C)c1 | -3.97 |
| COc1ccc(CN(C)CC(=O)N(C)CC(=O)Nc2ccccc2Br)cc1F | -39.1 |
| COc1ccc2c(c1OC)C(=O)OC2Nc1nc(-c2ccc(-c3ccccc3)cc2)cs1 (centres unmarked) | 17 |
| CCOc1cccc(CN(CC)CC2CCCN(CCc3cccc(OC)c3)C2)c1O (centres unmarked) | -66.7 |
| Cc1ccc(-n2cc(CN3CCC(CO)(Cc4ccccc4)CC3)cn2)cc1 | -65.1 |
| O=C(NC1CCCc2ccccc21)c1ccccc1 (centres unmarked) | 3.92 |
| O=c1cc([O-])n(Cc2ccc(F)cc2)c(=O)[nH]1.[NH4+] | 21.7 |
| CCc1nc2cc(Cl)c(Cl)cc2[nH]1 | 2.59 |
| CC1CCN(CC(=O)Nc2ccccc2C#N)CC1 | 3.06 |
